Compound activity from PubChem BioAssay.
L3MBTL1 block: L3MBTL1 (human) inhibition | AlphaScreen L3MBTL1–H3K9me1 peptide binding | Potency, µM (series often up to 57.1 µM), hits mostly inhibitors | hit rate 0.66% among 230,000 | AID 485360; also: nearly all actives have a fitted effect of over 60% in size
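AlphaScreen proximity signal between nickel-chelate acceptor and streptavidin donor beads (final 10 ug/mL) reports binding of 50 nM L3MBTL1 to 75 nM biotin-H3 K9me1 peptide; complex incubated with compounds 30 min at room temperature; cefsulodin titration as control.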
Sfp PPTase inh: blocks B. subtilis Sfp PPTase activity | Q9F4F7 | Biochemical Sfp PPTase activity, qHTS | Potency, µM, actives largely listed as inhibitors | hit rate 3.5% among 310,000 | AID 1490;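 also: the enzyme is Sfp with the accession as filed and its product quenches rhodamine fluorescence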
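With Hepes-Na pH 7.6 buffer containing 10 mM MgCl2, Sfp (15 nM) modified BHQ-2-YbbR (12.5 uM) using rhodamine-CoA (5 uM). Two reads 30 minutes apart at 525/598 nm yielded each well's rate.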
G9a inh: blocks human histone lysine methyltransferase G9a; Q96KQ7; Potency, µM (series often up to 102 µM), hits mostly inhibitors; hit rate 8.8% among 350,000; G9a H3K9 monomethylation, AlphaScreen, 2 h; also: nearly all actives have a fitted effect of over 75% in size
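Signal arises when biotinylated H3K9 peptide, once monomethylated, bridges streptavidin donor and antibody-captured acceptor beads. Enzyme at 20 nM was preincubated 15 min with test compounds; peptide 500 nM and SAM 20 uM then reacted for 2 h.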
HP1b chromo inh: blocks HP1-beta chromodomain binding to methylated histone tails. P83916. AlphaScreen HP1-beta / biotin-H3K9me3 peptide binding. Potency, µM (series often up to 114 µM), usual class: inhibitors. hit rate 0.56% among 390,000. AID 540317; also: nearly all actives have a fitted effect of over 70% in size
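HP1-beta protein (50 nM final) preincubated 30 min at room temperature with biotinylated H3(1-18)K9me3 peptide (50 nM) in PBS pH 7.4, 0.01% Tween-20, then compound added for 30 min. AlphaScreen streptavidin donor/nickel chelate acceptor beads (10 ug/mL final), 30 min dark, luminescence read.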
JMJD2A Tudor: JMJD2A Tudor domain (human) inhibition. AlphaScreen JMJD2A-Tudor / H3K4me3 peptide binding. hit rate 4.4% among 390,000. O75164. Potency, µM (series often up to 114 µM), usual class: inhibitors; also: nearly all actives have a fitted effect of over 50% in size
Target sequence (O75164 whole entry, looked up, the tested form may be a part): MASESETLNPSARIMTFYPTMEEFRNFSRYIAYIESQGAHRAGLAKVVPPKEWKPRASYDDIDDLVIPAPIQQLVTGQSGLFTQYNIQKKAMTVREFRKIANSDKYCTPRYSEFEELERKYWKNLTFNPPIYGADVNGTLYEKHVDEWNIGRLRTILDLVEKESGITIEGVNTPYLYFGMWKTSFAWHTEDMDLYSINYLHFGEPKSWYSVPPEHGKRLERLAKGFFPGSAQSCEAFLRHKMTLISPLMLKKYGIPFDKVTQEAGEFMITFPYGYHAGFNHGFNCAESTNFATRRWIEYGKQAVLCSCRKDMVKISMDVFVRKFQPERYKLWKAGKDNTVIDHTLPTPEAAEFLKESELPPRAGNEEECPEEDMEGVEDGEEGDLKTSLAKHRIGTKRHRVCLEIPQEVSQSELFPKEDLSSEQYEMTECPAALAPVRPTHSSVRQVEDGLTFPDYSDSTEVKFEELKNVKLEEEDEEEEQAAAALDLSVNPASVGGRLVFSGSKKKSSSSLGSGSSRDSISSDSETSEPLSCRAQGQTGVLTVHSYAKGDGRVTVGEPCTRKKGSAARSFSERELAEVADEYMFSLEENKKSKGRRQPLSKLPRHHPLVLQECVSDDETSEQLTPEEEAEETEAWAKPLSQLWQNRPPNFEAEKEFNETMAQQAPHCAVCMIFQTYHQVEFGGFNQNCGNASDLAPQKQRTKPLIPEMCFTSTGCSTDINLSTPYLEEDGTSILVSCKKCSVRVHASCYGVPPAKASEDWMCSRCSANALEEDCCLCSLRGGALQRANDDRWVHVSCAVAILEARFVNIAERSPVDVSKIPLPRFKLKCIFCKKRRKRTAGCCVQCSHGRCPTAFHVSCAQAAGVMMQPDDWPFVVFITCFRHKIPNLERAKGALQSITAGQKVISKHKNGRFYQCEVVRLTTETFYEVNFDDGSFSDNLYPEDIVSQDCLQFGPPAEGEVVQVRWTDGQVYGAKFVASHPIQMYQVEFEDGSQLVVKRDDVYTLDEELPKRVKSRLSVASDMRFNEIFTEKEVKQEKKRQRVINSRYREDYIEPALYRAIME
BAZ2B inh: BAZ2B (human) inhibition | Q9UIF8 | AlphaScreen BAZ2B-H3K14Ac peptide displacement | Potency, µM (titrated, usually from 114 µM), hits mostly inhibitors | hit rate 4.4% among 360,000; also: nearly all actives have a fitted effect of over 60% in size
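AlphaScreen displacement: compounds (up to 110uM) incubated 30 min at room temperature with a preformed 50 nM BAZ2B/50 nM biotinylated H3K14Ac peptide complex in PBS pH 7.4 with Tween-20. Donor and acceptor beads at 10 ug/mL final added, 20 min light-protected before reading.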
Hits are given with their value; n = inactive; u = inconclusive; x = not tested or not shown; [ ] = another dose, or the depositor's remark. In the library only some 12% were active in any assay of this set; here they are far more common. Calls follow the shape of the dose curve; as a rule, active = well fitted curve in the direction sought with a large enough effect; inconclusive = small, poorly fitted or top-dose-only effect, or another doubt; inactive = no such curve, though single readings can be large; an effect the other way counts as inactive or inconclusive.

SMILES	L3MBTL1 block	Sfp PPTase inh	G9a inh	HP1b chromo inh	JMJD2A Tudor	BAZ2B inh
CCCCNC(=O)c1onc(CSc2nc3ccccc3[nH]2)c1C(=O)NCCCC	n	n	71µM	n	n	n
Cc1ccc(S(=O)(=O)c2nc(-c3ccccc3)oc2N2CCCCCC2)cc1	x	x	u	u	n	n
COc1cn(CC(=O)Nc2ccc(F)cc2)c(CN2CCCCC2)cc1=O	x	x	n	n	n	n
CSc1nnc(N2C(=O)C(O)=C(C(=O)c3ccco3)C2c2ccccc2)s1 (configuration not stated)	x	n	39.8µM	n	u	u
COc1ccc(N2CCN(Cc3cccn3-c3nnc(N4CCN(C5CCCCC5)CC4)s3)CC2)cc1	x	x	u	u	50µM	u
Cc1nn2c(=O)cc(COC(=O)C(c3ccccc3)c3ccccc3)nc2s1	x	x	n	n	n	n
COc1cc2c(cc1OC)C1=C(C#N)CN(CC(=O)O)CN1CC2	n	n	35.5µM	n	22.4µM	79.4µM
O=c1cc(CSc2nnc(Nc3ccccc3F)s2)nc2sccn12	n	n	u	n	n	n
Cc1cccc(-n2cnc(C(=O)NNC(=S)Nc3ccc(Cl)cc3)c2)n1	u	n	8.91µM	n	35.5µM	11.2µM
Cc1ccc(Nc2nc3nonc3nc2Nc2cccc(C(F)(F)F)c2)cc1Cl	x	x	u	n	u	u
Cc1cn(C2CC3OCC(NC(=O)C(NC(=O)OC(C)(C)C)C(C)OCc4ccccc4)C3O2)c(=O)[nH]c1=O (configuration not stated)	x	n	x	n	n	x
Cc1ccc(C)c(/C(O)=C2\C(=O)C(=O)N(CCCn3ccnc3)C2c2cccnc2)c1 (configuration not stated)	n	n	u	n	56µM	79µM
OCCC#Cc1c(-c2ccsc2)sc2ccccc12	n	n	11.2µM	n	n	n
CCOC(=O)C1CCCN(S(=O)(=O)c2ccc3c4c2CC(=O)N4CC(C)S3)C1 (configuration not stated)	n	n	44.7µM	n	n	n
COc1cc(C(=O)Oc2c(Sc3ccccc3)c(C)nn2-c2ccccc2)cc(OC)c1OC	x	x	4µM	n	n	n
C=CCOc1ccc(/C=C/C(=O)N2CCCN(S(=O)(=O)c3c(C)noc3C)CC2)cc1	n	x	44.7µM	n	n	n
CC/C(=C/c1sc2ccc(C)cc2[n+]1CCCS(=O)(=O)[O-])SC	x	50µM	45µM	n	n	u
Cc1c(-c2nsc(NC(=O)c3ccccc3)n2)nnn1-c1ccc(C(F)(F)F)c(Cl)c1	x	x	n	n	n	n
COC(=O)CSc1nnc(CNc2ccc(Cl)cc2)n1Cc1ccccc1	n	n	56.2µM	n	n	u
CCOC(=O)c1ccccc1NC(=O)N1CCn2c(C)ccc2C1CC (configuration not stated)	n	n	22.4µM	n	n	n
O=C1COCCN1	x	n	x	n	n	x
COc1ccc(CCn2c3c(c(=O)[nH]c2=S)CN(Cc2ccccc2)CN3)cc1OC	x	x	x	n	n	x
Cc1cccc(-n2c(CNC(=O)Cc3ccccc3)n[nH]c2=S)c1	n	n	20µM	n	4µM	n
CCOc1ccccc1N1CCN(CC(=O)NC(=O)NCc2ccco2)CC1	n	n	n	n	n	n
COc1ccccc1NC(=O)C1=C(C)NC(=O)NC1c1ccc(C)cc1 (configuration not stated)	n	n	n	n	n	n
SMILES	L3MBTL1 block	Sfp PPTase inh	G9a inh	HP1b chromo inh	JMJD2A Tudor	BAZ2B inh
Cc1cc(NC(=O)CN2CCCCC2)no1	n	n	u	u	u	56µM
CCCCN(C(=O)C1CC(=O)N(Cc2ccc(C)cc2)C1)c1c(N)n(CCCC)c(=O)[nH]c1=O (configuration not stated)	n	x	n[0.501 µM]	n	n	n
CC1(C)NC(C(=O)O)Cc2c1[nH]c1ccccc21 (configuration not stated)	n	n	25µM	n	n[11.4 µM]	n
Cc1ccsc1C(=O)Nc1nnc(-c2ccco2)o1	n	n	n	n	n	79µM
Cc1c(Cl)cccc1NC(=S)N=Nc1c(O)n(CN2CCOCC2)c2ccccc12	n	n	u	n	u	u
COc1ccc(N2CC(NC(=O)c3cc4ccccc4o3)CC2=O)cc1OC (configuration not stated)	x	x	n	n	n	n
COc1ccccc1CNCC(c1ccccc1)c1ccccc1	x	n	40µM	x	x	50µM
CCCC(CCC)c1nc2ccncc2[nH]1	x	n	50µM	u	u	u
C=CCn1c(O)c(N=NC(=O)c2ccccc2NS(=O)(=O)c2cccs2)c2ccccc21	n	n	44.7µM	n	n	n
Cc1ccc(-c2csc(N)n2)cc1	x	x	x	n	n	x
CN(O)/C=C1\C(=O)Nc2ccccc21	x	50µM	50µM	n	n	n
O=C(/C=C/c1ccccc1)Oc1ccccc1C(=S)N1CCOCC1	n	n	50µM	n	n	n
CCCS(=O)(=O)Nc1cc(-c2cn3cccc(C)c3n2)ccc1C	x	x	n	n	n	u
Fc1c(F)c(F)c(/C=N/NC(=S)Nc2cccnc2)c(F)c1F	n	n	n[12.7 µM]	n	n	n
COc1cccc(C(=O)N2CCN(C(=O)c3cccc(F)c3)CC2)c1	n	n	n	n	n	n
CN1CCN(Cc2oc(CO)cc(=O)c2O)CC1	x	n	u	n	56µM	u
COc1ccc(NC(=O)CSC2=C(C#N)C(c3ccco3)C3=C(CCCC3=O)N2)c(OC)c1 (configuration not stated)	x	u	44.7µM	n	n	79.4µM
S=C(Nc1ccc(Cl)cc1)c1nc2ccccc2[nH]1	u	n	n	u	u	44.7µM
Cc1ccc(S(=O)(=O)N2CCN(c3nc(-c4ccc(C)s4)nc4ccccc34)CC2)cc1	x	x	x	n	n	x
COc1ccc(CCNC(=O)c2cc(=O)c3cc(C)c(C)cc3o2)cc1OC	x	x	n	n	n	n
O=c1c(N2CCCCC2)csc2ccc(F)cc12	x	x	n	n	n	n
CCc1cccc2cc(C(O)CNC(C)(C)C)oc12 (configuration not stated)	x	n	x	x	x	x
O=C1OC(c2ccccc2)(c2ccccc2)c2ccccc21	x	x	x	n	n	x
Cc1c(O)c(CN(C)C)cc2c1oc(=O)c1ccccc12	n	n	u	n	n	n
Cc1cc(Br)ccc1NS(=O)(=O)c1c(C)[nH]c(=O)[nH]c1=O	x	n	44.7µM	n	n	n
O=C(COc1ccc(Br)cc1)Nc1ccc(C(=O)OC2CCCCC2)cc1	x	x	n	n	n	n
COc1ccc(/C=C/c2onc(C)c2S(=O)(=O)N2CCC(C(=O)N3CCCCC3)CC2)cc1	x	x	n	n	n	n
O=C(O)c1ccc(Nc2nc3ccccc3nc2NS(=O)(=O)c2cccs2)cc1	x	n	50µM	n	n	n
Cc1ccc2c(c1)C(c1ccc(F)cc1)N(C(=O)C(C)C)CC(=O)N2 (configuration not stated)	x	x	n	n	n	n
